Results from PubChem BioAssay AID588855 (National Center for Advancing Translational Sciences (NCATS), 2011).
Out of some 410,000 compounds screened, about 5,000 (1.2%) were called active. Not shown: some 13% with an inconclusive outcome. Calls follow the shape of the dose curve; as a rule, active = well fitted inhibition curve with a large enough effect; inconclusive = small, poorly fitted or top-dose-only effect; inactive = no such curve, though single readings can be large or run the other way. Shown is part of a subset that was picked to be rich in actives.

assay: qHTS for Inhibitors of TGF-b; conditions: HepG2 CAGA-GFP TGF-b/SMAD3 reporter, GFP fluorescence, 18 h, TGF-beta stimulated, 500 pg/mL final; series mostly up to 46.1 µM; also: nearly all actives have a fitted effect of over 65% in size
How it was run: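 HEPG2 CAGA-GFP cells (1000/well, DMEM with 1% FBS) were pre-incubated 2 h at 37 degrees C, given compound by pin tool, then stimulated with TGF-beta at 500 pg/mL final for 18 h before per-cell GFP fluorescence imaging.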
Potency is read from the fitted curve at half-maximal effect.

Potency, inactive:
CCOc1ccc(C(NC(=O)c2cc(OC)c(OC)c(OC)c2)c2cc(Cl)c3cccnc3c2O)cc1 (configuration not stated)
COc1cccc(C(=O)CC(=O)C(=O)Nc2ccc([N+](=O)[O-])cc2C)c1
CCN1CCN(c2nc(Nc3cccc(F)c3)nc(N)c2[N+](=O)[O-])CC1
O=C(NCCN1CCOCC1)c1ccc2c(c1)N(Cc1cccc(Cl)c1)C(=O)c1ccccc1S2(=O)=O
CC(=O)N1c2ccccc2CC1C(=O)N1CCN(c2ccc(F)cc2)CC1 (configuration not stated)
Cc1ccc(C2C=C(c3ccc(Cl)cc3)Nc3nc(NC(=O)CCC(=O)O)nn32)cc1 (configuration not stated)
COc1ccc(C2C(=O)N(C3CCCCCC3)CC(=O)N2CCc2ccc(Cl)cc2)cc1OC (configuration not stated)
CC(=O)c1ccc(NC(c2ccc(F)cc2)c2nnc(-c3ccccc3)o2)cc1 (configuration not stated)
Cc1ccccc1CS(=O)(=O)CC1Nc2ccc(C(=O)NCc3ccc(Cl)cc3)cc2NC1=O (configuration not stated)
Cc1ccccc1CNC(=O)CSc1nnc(C)c2c(C)n(-c3ccccc3)nc12
Cc1ccccc1S(=O)(=O)N1[C@@H](c2cccc(Cl)c2)C(C(=O)OC(C)(C)C)=CC[C@H]1c1ccc(Cl)cc1
CCC1=Nc2cc(C(=O)NCC(C)c3ccccc3)ccc2Sc2ccc(C)cc21 (configuration not stated)
Brc1cccc(-c2nnn3c2nc(NC2CCCCC2)c2ccccc23)c1
O=C(C1COc2ccccc2O1)N(Cc1cccnc1)c1nc2c(F)cc(F)cc2s1 (configuration not stated)
CCn1cc(C(=O)N2CCN(c3cc(Cl)ccc3C)CC2)c(=O)c2cc(S(=O)(=O)N3CCCC3)ccc21
CCOc1c(Nc2cccc(Cl)c2)c(=O)c1=O
O=C(Nc1cc(C(F)(F)F)ccc1Cl)c1ccc2c(c1)CCN2S(=O)(=O)c1ccccc1
O=C(CSc1ncnc2scc(-c3ccccc3)c12)NCc1ccc2c(c1)OCO2
O=C(Nc1ccccc1Cl)N1CCC(CN2CCCCC2)CC1
COc1ccc(Cl)cc1NC(=O)c1sc2nc3c(cc2c1N)CN(C)CC3
O=C(Nc1nnc(S(=O)(=O)N2CCOCC2)s1)c1cccc(Br)c1
CC(NC(=O)c1cc(Sc2ccc(F)cc2F)nc2ccccc12)c1ccccc1 (configuration not stated)
Cc1ccc(C(=O)/C=C/Nc2ccc(S(=O)(=O)Nc3onc(C)c3C)cc2)cc1
CCS(=O)(=O)N1CCc2cc(C(=O)NCc3ccc(C)cc3)ccc21
O=C(Nc1cc(C(F)(F)F)ccc1Cl)c1nc2ccccc2nc1N1CCCCC1
Cc1ccc(C(=O)NC23CC4CC(CC(C4)C2)C3)c(Cl)c1
NC(=O)CSc1oc(-c2cccs2)nc1S(=O)(=O)c1ccccc1
O=C1C[C@@H](c2ccc3ccccc3c2)N1S(=O)(=O)c1ccccc1[N+](=O)[O-]
Cc1ccc2c(=O)cc(C(=O)Nc3sc4c(c3C(=O)NCc3cccnc3)CCCC4)oc2c1
O=C(CSc1ccccc1)Nc1nnc(/C=C/c2ccccc2)s1
Cc1ccc(C(=O)Nc2ccc(OCc3cc(=O)n4c5c(sc4n3)CCCC5)cc2)cc1
COc1ccc(-c2onc(C)c2C)cc1S(=O)(=O)NCCc1ccccc1
Cc1ccc(Nc2c(-c3ccc(N(C)C)cc3)nc3nc[nH]n23)cc1
NC(=O)C1CCN(C(=O)c2cccc(NC(=O)c3nsc4ccccc34)c2)CC1
O=C(CSc1c2c(nc3ccc(Cl)cc13)CCCC2)NCc1ccco1
O=C(OCC(=O)N1CCN(C(=O)c2ccco2)CC1)c1c(Cl)cccc1Cl
COc1cc(OC)c(NC(=O)c2cnc(N3CCCC3)nc2C)cc1Cl
CCc1ccccc1N(C)C(=O)C1CCCN(c2ncnc3onc(-c4ccc(F)cc4)c23)C1 (configuration not stated)
CN(CCC#N)c1ccc(C=O)cc1
C[C@@H](CN1CCC[C@H]1CN1C(N)=NC[C@@H]1Cc1ccccc1)N1C[C@@H](Cc2ccccc2)N(CCCC2CCCC2)C1=N
Cc1c(-c2cccc(NC(=O)C(C)(C)C)c2)nc2ncccn12
OC(CBr)CN1CCCCC1 (configuration not stated)
CCOC(=O)c1ccc(NC(=O)c2c(NCc3cccs3)sc3c2CCCC3)cc1
Cc1ccc(C)c(N2CCN(C(c3ccccc3)c3nnc(-c4ccccc4)o3)CC2)c1 (configuration not stated)
Cc1ccccc1C(=O)Nc1cc(C)c(O)c(-c2nc3ccccc3o2)c1
COc1ccc(-c2cnc(SCCNC(=O)c3ccc4c(c3)OCO4)[nH]2)cc1
CCOc1ccc(NC(=O)C2CCN(S(=O)(=O)c3cc(-c4noc(C)n4)ccc3C)CC2)cc1
Cc1csc[n+]1CCC1CCCCC1
O=C(Cc1ccc(Cl)cc1)Nc1ccc2nn(-c3ccc(Cl)cc3)nc2c1
COc1cccc(-c2cc(C(=O)Nc3ccc(C)cc3)[nH]n2)c1
Cc1cccc(NC(=O)C2CCN(S(=O)(=O)c3cccc4cccnc34)CC2)c1
COc1ccc(CCNC(=O)CN(c2ccccc2)S(C)(=O)=O)cc1OC
Cc1ccc(-c2nc3cccc(C)n3c2Nc2ccc3c(c2)OCCO3)cc1
CCOC(=O)c1c(S(=O)(=O)NCC(=O)Nc2ccc(C)cc2)c(C)n(C)c1C
Cc1ccccc1-c1nc2scc(CCNC(=O)C(=O)Nc3ccc(F)cc3F)n2n1
COc1ccc(N2CCN(c3nc(-c4ccccc4F)nc4ccccc34)CC2)cc1
COc1ccc(CNC(=O)c2cc3c(s2)-c2ccccc2OC3)cc1
CCC1=Nc2cc(C(=O)NCCCN3CCOCC3)ccc2Sc2ccc(Br)cc21
CCOc1ccccc1N(CC)C(=O)Nc1cn(C)c(=O)c2ccccc12
CCOC(=O)N1CCc2c(sc3c2C(=O)NC(c2ccccc2F)N3)C1 (configuration not stated)
CN(C)Cc1cn(-c2ccccc2)nc1-c1ccccc1
Cc1cccc(N2CCN(C3=C(c4ccccc4)C(=O)c4ccccc43)CC2)c1C
Cc1ccc(NC(=O)c2ccc3[nH]c(C)cc(=O)c3c2)c(C)c1
CN(C)c1ccc(/C=c2\[nH]c(=O)/c(=C/c3ccc(N(C)C)cc3)[nH]c2=O)cc1
O=C(C1CC1)N1CCc2cc(Br)cc(S(=O)(=O)N3CCN(c4ccccc4F)CC3)c21
CCOc1cccc(NC(=O)c2ccc(F)c(S(=O)(=O)N(CC)c3cccc(C)c3)c2)c1
Cc1ccc(OCCOc2cccc(/C=N/NC(N)=O)c2)cc1
Clc1cccc[n+]1CCCC[n+]1ccccc1Cl
Cc1ccc(NC(=O)CSc2nc3ccccc3c3nc(CCn4cncc4C)nn23)cc1F
Cc1ccc(NC(=O)C(Cc2ccccc2)NS(=O)(=O)c2ccc3c(c2)oc(=O)n3C)cc1C (configuration not stated)
N=C1C(c2nc3ccccc3[nH]2)=C(O)CN1NC(=O)c1c[nH]c2ccccc12
CCN(c1ncnc2c1cnn2-c1ccc(C)cc1)C1CCCCC1
CCOCCn1ccc2c(OCC(=O)NCc3ccc(C)cc3)cccc2c1=O
CCOC(=O)c1c(S(=O)(=O)Nc2cccc(Cl)c2)c(C)n(C)c1C
OCC(O)C(O)C(O)C(O)C=Nc1ccc(/C=C/c2ccnc3ccccc23)cc1 (configuration not stated)
CCOC(=O)c1ccccc1NC(=O)c1nn(-c2ccc(OC)c(Cl)c2)c(=O)c2c1c1ccccc1n2C
CCOc1ccc(Cl)cc1-c1cc(C(=O)NCc2cccs2)[nH]n1
Cc1noc(C)c1S(=O)(=O)Nc1cc(C(F)(F)F)ccc1N1CCOCC1
COc1ccccc1NC(=O)c1oc2ccccc2c1NC(=O)C(C)C

Potency, active:
Cc1csc(NC(=S)Nc2cccc(Cl)c2)n1 8.91 µM
Cc1ccccc1C(CC(=O)c1cccs1)C(C#N)C#N (configuration not stated) 20 µM
CC(C)c1ccccc1OCC(O)CN(CC(O)COc1cccc2ccccc12)C(C)C (configuration not stated) 15.8 µM
O=C(Nc1ccccc1Cl)/C(Cl)=C(\Cl)S(=O)c1ccccc1 (configuration not stated) 2.24 µM
COc1cccc2sc(N(CCCN(C)C)C(=O)C(c3ccccc3)c3ccccc3)nc12 12.6 µM
Cc1cc2c(cc1C)N1C(=O)c3cc4ccccc4cc3NC(=O)C1C(=O)N2 (configuration not stated) 12.6 µM
COc1cc(CC(=O)Nc2nc(-c3ccc(F)c(F)c3)cs2)cc(OC)c1OC 11.2 µM
Cc1ccc(NC(=O)CSc2cccc3cccnc23)c(C)c1 14.1 µM
NC(c1ccccc1)c1csc(NC(=O)Nc2cccc(C(F)(F)F)c2)n1 (configuration not stated) 12.6 µM
Clc1ccc(Nc2nc(-c3cccs3)cs2)nc1 11.2 µM
Oc1c(Cl)cc(Cl)c(Cl)c1Cc1c(O)c(Cl)cc(Cl)c1Cl 5.62 µM
Cc1cccc(NS(=O)(=O)c2ccc(-c3cnc(C4CC4)o3)cc2)c1 11.2 µM
CCOC(=O)C1=C(N)N(c2ccc(C)cc2)C2=C(C(=O)CCC2)C1c1cccs1 (configuration not stated) 11.2 µM
COc1ccc(C(=O)c2c3ccc([N+](=O)[O-])cc3[n+]([O-])n2CCCN)cc1 8.91 µM
C=CC[n+]1c(-c2ccc(C)cc2)csc1NNC(=O)Nc1ccccc1 11.2 µM
Cc1ccc(-c2nc3ccc(Br)cn3c2Cc2ccccc2C(F)(F)F)cc1 14.1 µM
Oc1cccc2cc(-c3ccncc3)cnc12 3.55 µM
S=C(NCc1ccc(Cl)cc1)NC12CC3CC(CC(C3)C1)C2 11.2 µM
